The panel holds about 83,000 compounds, 20% with a hit somewhere; the sample as a whole holds those more often.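 Method: cells in 96-well plates; compound added at one concentration; 48 h incubation; percent growth measured; values under 10 scored active.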 A number with no mark means an inactive call. Active and inactive are the calls of the source.

The text below walks through data of PubChem BioAssay (NCI).

Holding throughout (assay): NCI-60 one-dose screen, 48 h (100 = growth as untreated, 0 = no growth, -100 = all killed)
Settings in all cases: 10 µM

Test [1] deals with SR leukemia.
Test [2] concerns RPMI-8226 leukemia.
For test [3], the system named is OVCAR-8 ovarian.
Test [4] has as its system OVCAR-5 ovarian.
Test [5] concerns OVCAR-4 ovarian.
Test [6] relates to SK-OV-3 ovarian.
Test [7] concerns IGROV1 ovarian.
The subject of test [8] is OVCAR-3 ovarian.
Test [9] relates to HS 578T breast.
The subject of test [10] is NCI/ADR-RES ovarian.

As to `O=C(Cc1ccc2c(c1)CN(C1CCC(=O)NC1=O)C2=O)NCc1cccc2ccccc12` (configuration not stated), the growth in [1] was 13.6%; in test [2], 18%; in test [3] it was -3.71% (active); in [4], -11% (active); in [5], -2.52% (active); in [6], -7.7% (active). In addition, the growth in [7] was -13.5% (active); in [8] it was -22.3% (active); in test [9] it was -11.3% (active); in test [10] it was -18.5% (active).

`COc1cnc2c(c1)C(=O)c1c-2n(CCCNCCO)c(=O)c2cc(OC)c(OC)cc12`: the growth in test [1] was 5.85% (active); in test [2] it was 4.21% (active); in test [3] it was 30.4%; in test [4], 24%; in [5] it was 47.8%; in test [6] it was 7.28% (active). In addition, the growth in [7] is 27.2%; in test [8] it was 3.13% (active); in [9], 105%; in test [10], 88%.

In the case of `N#Cc1ccc(-c2nn(-c3ccc(C(=O)O)cc3)cc2CNc2ccc(Oc3ccccc3)cc2)cc1`, the growth was 37.3% in [1]; 22.4% in test [2]; 39.2% in test [3]; 81.1% in test [4]; 73.7% in [5]; 111% in test [6]. Also, the growth was 74.7% in test [7], 45.1% in test [8], 53.9% in test [9] and 17.1% in test [10].

With `O/N=C(\CSc1nnc(-c2c[nH]c3ccccc23)n1-c1ccccc1)c1ccc(Cl)cc1`, the growth is 12.8% in test [1]; -13.4% (active) in test [2]; 6.37% (active) in [3]; -43.4% (active) in test [4]; -81.3% (active) in [5]; -1.58% (active) in [6]. Further, the growth was -34.1% (active) in test [7], 34.2% in test [8], -31.7% (active) in [9] and -70.2% (active) in test [10].

Consider `O=C(CSc1nnc(-c2c[nH]c3ccccc23)n1-c1ccccc1)Nc1ccc(C(=O)/C=C/c2cccc([N+](=O)[O-])c2)cc1`, for which the growth was 75.2% in test [1]; 13.9% in test [2]; 97.2% in [3]; 103% in [4]; 84.2% in test [5]; 106% in [6]. In addition, the growth in test [7] was 82.9%; in [8] it was 103%; in test [9] it was 74%; in [10], 96.3%.

Take `CCCn1c(=O)c2[nH]c(-c3ccc(OCc4nc5ccccc5[nH]4)cc3)nc2n(CCC)c1=O`: the growth in test [1] was 39%; in test [2], 40%; in test [3] it was 27.6%; in test [4] it was 92.2%; in [5] it was 3.46% (active); in [6], 40.3%. Besides, the growth was 39.8% in [7], 26.8% in [8], -17.8% (active) in test [9] and 66.3% in test [10].

In the case of `CC(=O)c1cc(C(=O)c2ccc3c(c2)NC(=O)CO3)n2ccc3ccccc3c12`, the growth was 63.2% in [1]; 62.7% in test [2]; 50.3% in [3]; 85.7% in test [4]; 47.9% in test [5]; 108% in [6]. Besides, the growth in [7] is 96.2%; in test [8], 118%; in test [9] it was 63.1%; in test [10] it was 69%.

As for `COc1nccnc1NS(=O)(=O)c1ccc(NC2=C(Cl)C(=O)c3nc(C)ccc3C2=O)cc1`, the growth was 115% in test [1]; 94.5% in [2]; 99.5% in [3]; 112% in [4]; 86.5% in [5]; 91.4% in test [6]. Besides, the growth in [7] was 113%; in test [8], 83.2%; in test [9], 92.8%; in test [10], 92.4%.

`Clc1cccc(N/N=C/c2c[nH]c3ccccc23)n1`: the growth in test [1] is 13.7%; in test [2], 4.05% (active); in [3], 41%; in [4], 52.2%; in test [5], 41.3%; in test [6], 63.7%. The growth is -4.86% (active) in test [7], -12.6% (active) in [8], 28.5% in test [9] and -4.45% (active) in test [10].

As to `Cc1ccn2c(C(=O)c3ccc(Br)cc3)cc(-c3cc(-c4ccc(N(C)C)cc4)c(C#N)c(N)n3)c2c1`, the growth in test [1] was 64.3%; in [2], 83.7%; in test [3] it was 38.2%; in test [4] it was 66%; in test [5], 63.3%; in test [6], 93.8%. The growth was 76.6% in [7], 50.2% in test [8], 70.2% in test [9] and 72% in test [10].

For `COc1ccc(C(=O)/C=C/c2ccc(Cl)c(C(F)(F)F)c2)cc1S(N)(=O)=O`, the growth is 8.87% (active) in test [1]; 2.54% (active) in test [2]; -73.4% (active) in test [3]; -100% (active) in test [4]; -99.7% (active) in test [5]; 9.96% (active) in test [6]. Besides, the growth in [7] was -91.5% (active); in test [8], -66.5% (active); in [9], -41.3% (active); in test [10] it was -44% (active).

With `CN(C)c1ccc(/C=C/c2nc3ccccc3c(=O)n2CC(=O)Nc2ccccc2)cc1`, the growth was 75.5% in test [1]; 64.3% in test [2]; 25.9% in test [3]; 89.1% in test [4]; 35.5% in test [5]; 92% in [6]. The growth was 76.2% in test [7], 26.4% in test [8], 44.7% in test [9] and 30.4% in test [10].

In the case of `O=C(CSc1nnc(-c2c[nH]c3ccccc23)n1-c1ccccc1)Nc1ccc(C(=O)/C=C/c2ccccc2Cl)cc1`, the growth was 71.6% in test [1]; 40.3% in test [2]; 61.7% in test [3]; 101% in [4]; 79.1% in test [5]; 95.2% in [6]. For the same compound, the growth in [7] is 95.1%; in [8], 80.6%; in test [9], 86.4%; in [10] it was 92.4%.

Turning to `C/C(=N\N=C\c1ccc(Cl)c([N+](=O)[O-])c1)c1ccc2c(c1)Nc1ccccc1S2`, the growth in test [1] is 44.1%; in test [2] it was 33.3%; in test [3] it was 6.83% (active); in [4], 72.8%; in [5] it was 23.7%; in test [6], 94.8%. The growth is 60.3% in [7], 27.5% in test [8], 0.197% (active) in test [9] and 11.7% in test [10].

As to `C#CCNC(=O)CCC(=O)OC[C@]12CC[C@@H](C(=C)C)[C@@H]1C1CC[C@@H]3[C@@]4(C)CCCNC(C)(C)[C@@H]4CC[C@@]3(C)[C@]1(C)CC2` (some centres not stated), the growth in test [1] is -7.1% (active); in test [2], -6.58% (active); in test [3], -59.9% (active); in test [4] it was 47.3%; in test [5] it was 30.3%; in test [6], 26.9%. The growth in test [7] is -3.31% (active); in test [8] it was -71% (active); in [9], 14.4%; in [10], -75.1% (active).

For the compound `CC(=O)Nc1ccc(-c2cn(-c3cccc(C(=O)Nc4cc(CN5CCOCC5)cc(C(F)(F)F)c4)c3)nn2)cn1`, the growth is 0.486% (active) in [1]; 2.68% (active) in test [2]; -37% (active) in test [3]; -95% (active) in test [4]; -82.6% (active) in [5]; -67.6% (active) in test [6]. Also, the growth is -84.6% (active) in [7], -54.5% (active) in test [8], -46.2% (active) in test [9] and 67.9% in [10].

With `O=C(CSc1nnc(-c2c[nH]c3ccccc23)n1-c1ccccc1)c1ccc(Br)cc1`, the growth was 90.8% in [1]; 54.4% in test [2]; 43.5% in [3]; 58.3% in test [4]; 46.2% in test [5]; 48.6% in test [6]. The growth in test [7] was 64.1%; in [8], 42.5%; in [9] it was 52.3%; in test [10], 26.3%.

In the case of `C/C(=C\CSc1ccccc1C(=O)O)CCCC(C)CCCC(C)CCCC(C)C` (configuration not stated), the growth in test [1] was 18.7%; in test [2], 35%; in test [3] it was 54%; in test [4], 115%; in test [5], 57.3%; in test [6] it was 96.5%. The growth in test [7] was 76.1%; in test [8] it was 74.4%; in [10] it was 43.1%.

On to `O=C(NO)c1ccc(CN2CCN(c3nc(-c4ccccc4)c4ccccc4n3)CC2)cc1`, for which the growth is 8.6% (active) in [1]; 24.5% in [2]; 8.54% (active) in [3]; 19.3% in test [4]; 22.7% in test [5]; -22.2% (active) in test [6]. The growth was 17.8% in [7], 27.6% in [8] and -36.1% (active) in test [10].

On to `O=C(NO)c1ccc(-c2nc3ccc4[nH]ncc4c3c3c2CCCC3)cc1`, for which the growth in test [1] is -13.8% (active); in [2], -9.23% (active); in test [3] it was -16.7% (active); in test [4] it was -1.66% (active); in [5], -4.75% (active); in test [6] it was 21.1%. The growth is -18.9% (active) in [7], -57% (active) in test [8], -29.8% (active) in [9] and -4.37% (active) in test [10].

On to `O=C(CNc1nc(-c2ccccc2)cs1)Nc1ccc(Cl)cc1[N+](=O)[O-]`, for which the growth is 7.61% (active) in test [1]; 1.75% (active) in test [2]; 10.8% in [3]; -52.2% (active) in test [4]; 15.5% in test [5]; -6.03% (active) in [6]. In addition, the results for the growth in test [7], in test [8] and in test [10] were 8.13% (active), -31.9% (active) and -30.7% (active), respectively.

On to `COc1ccc(NC(=O)Nc2ccc(OCC(=O)N=Nc3c(O)[nH]c4ccc([N+](=O)[O-])cc34)cc2)cc1`, for which the growth was 92.4% in [1]; 110% in test [2]; 37.1% in test [3]; 124% in test [4]; 59.8% in test [5]; 93.9% in test [6]. The growth in test [7] is 92.6%; in [8], 24.6%; in [9], 39%; in test [10], 91.1%.

With `CCCCSc1nc(Nc2ccc(/C(C)=N/NC(N)=S)cc2)c(C#N)c(-c2ccc(F)cc2)n1`, the growth in test [1] is 52.4%; in test [2], 58.2%; in test [3], 7.66% (active); in [4], 64.4%; in test [5], 16.3%; in test [6], 78.4%. The growth in test [7] was 49.6%; in test [8], 35.4%; in test [9], 28.8%; in test [10], 37.5%.

Turning to `OCc1[nH]nc2cc(Nc3ncc4ccc(Br)c(OC5CCC(O)CC5)c4n3)ccc12` (configuration not stated), the growth in test [1] is 3.06% (active); in test [2] it was 3.2% (active); in [3] it was 8.63% (active); in test [4] it was -17.9% (active); in [5], 4.77% (active); in test [6], 13.7%. Moreover, the growth in [7] was -12.4% (active); in test [8], 2.95% (active); in test [9] it was -28.5% (active); in test [10], -3.04% (active).

As for `O=C(NCCCCCCCCCC[P+](c1ccccc1)(c1ccccc1)c1ccccc1)c1ccc(-n2nc(-c3ccccc3O)nc2-c2ccccc2O)cc1`, the growth in [1] was 1.87% (active); in test [2] it was 1.07% (active); in [3], -22.2% (active); in [4], -94% (active); in test [5], -51.8% (active); in test [6] it was -71.5% (active). The growth in [7] is -75.7% (active); in [8] it was -14.1% (active); in test [9], -22.1% (active); in [10], 37.4%.

Regarding `CN1C(=O)N(C)C2SC(N/N=C/c3ccccc3)=NC21` (configuration not stated), the growth is 13.6% in test [1]; 97.4% in test [2]; 97.1% in [3]; 94.4% in [4]; 94.6% in [5]; 95.7% in test [6]. Also, the growth in [7] was 64.5%; in test [8] it was 25.1%; in test [9] it was 66.1%; in test [10], 44.6%.
